Assay [1] is described as follows: qHTS Screen of the MIPE 4.0 Collection Against Ewings Sarcoma (RDES) (AID 1259252). Also: nearly all actives have a fitted effect of over 35% in size. Also: potency is read from the fitted curve at half-maximal effect. The procedure, abridged: (§1)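 Cells plated in serum-containing RPMI (5% FBS) and treated with compound dilutions for 48 h. Readout luminescent viability; normalization relied on vehicle (no inhibition) and media-only columns (full inhibition).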
Assay [2] is described as follows: qHTS Screen of the MIPE 4.0 Collection Against Ewings Sarcoma (TC71) (AID 1259253). Also: nearly all actives have a fitted effect of over 40% in size. Also: potency is read from the fitted curve at half-maximal effect. In a few lines:
as §1
For orientation: In qHTS, concentration-response curves come from the screen itself.

A short description of assay [3]: qHTS Screen of the MIPE 4.0 Collection Against Ewings Sarcoma (EW8) (AID 1259255). Also: nearly all actives have a fitted effect of over 35% in size. Also: potency is read from the fitted curve at half-maximal effect. In a few lines: as §1
Assay [4] in a line: qHTS Screen of the MIPE 4.0 Collection Against Ewings Sarcoma (TC32) (AID 1259256). Also: nearly all actives have a fitted effect of over 45% in size. Also: potency is read from the fitted curve at half-maximal effect. In a few lines:
as §1

Assay [5] can be described thus: Identifying Small Molecule Inhibitors of Pancreatic Cancer Stem Cells (SN12C, Spheroid) (AID 1259360). Also: potency is read from the fitted curve at half-maximal effect. Particulars: Potency: SN12C spheroid viability. In a few lines: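 Adherent (2D) versus sphere (3D) formats; spheres generated 14 d in SCM beforehand. Compound transferred by pin tool after 4 h, 48 h incubation, CellTiter-Glo endpoint.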
Assay [6] in a line: P-glycoprotein substrates identified in KB-3-1 adenocarcinoma cell line, qHTS therapeutic library screen (AID 1346986). Also: nearly all actives have a fitted effect of over 60% in size.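 Also: potency is read from the fitted curve at half-maximal effect; potency is for cytotoxicity meaning loss of cell viability.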 In a few lines: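 Dose-response cytotoxicity, KB-3-1 vs P-gp-high KB-8-5-11, no colchicine in assay medium. Read: CellTiter-Glo at 72 h.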
Assay [7] is described as follows: P-glycoprotein substrates identified in KB-8-5-11 adenocarcinoma cell line, qHTS therapeutic library screen (AID 1346987). Also: nearly all actives have a fitted effect of over 65% in size. Also: potency is read from the fitted curve at half-maximal effect. In a few lines: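 Human cervical adenocarcinoma KB-8-5-11 cells, selected in colchicine to over-express P-gp and assayed without it, were exposed for 72 h to titrated compounds. An ATP-based luminescent viability signal gave AC50.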
A short description of assay [8]: NS1 protein of Zika virus - qHTS assay to identify small molecule inhibitors in human HEK 293 cells (AID 1347053). Also: nearly all actives have a fitted effect of over 55% in size. Also: potency is read from the fitted curve at half-maximal effect. The procedure, abridged: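 Readout was TR-FRET using paired anti-NS1 antibodies after 24 h infection of HEK 293 cells with ZIKV MR766 (MOI = 0.5). Compound preceded virus by 1 h; reduced signal reflects lower NS1 expression.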
Assay [9] can be described thus: Identifying Small Molecule Inhibitors of Pancreatic Cancer Stem Cells (Panc1, Spheroid) (AID 1259359).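 Also: potency is read from the fitted curve at half-maximal effect; compound exposure lasted 48 h before reading.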 In a few lines: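 Endpoint: ATP-based luminescence, 48 h drug exposure. Bortezomib at 9.2 uM final as full-kill control; DMSO vehicle as negative control; activity normalized between vehicle and cell-free wells.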
Assay [10] can be described thus: Identifying Small Molecule Inhibitors of Pancreatic Cancer Stem Cells (A278, Adherent) (AID 1259361).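 Also: viability read after 48 h compound exposure; nearly all actives have a fitted effect of over 35% in size.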 In a few lines: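 Pre-formed 14-day tumor spheroids or adherent cells dosed and incubated 48 h, 37C, 5% CO2. Viability assessed by CellTiter-Glo.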

Values joined by “and” are separate entries in the source; they are usually repeats but may differ in a detail not shown here. Identical values can stand only once. Results filed as inconclusive are left out. More than one record can exist for a structure, and the calls need not agree. Active and inactive are the calls of the source. Calls follow the shape of the dose curve; as a rule, active = well fitted curve in the direction sought with a large enough effect; inconclusive = small, poorly fitted or top-dose-only effect, or another doubt; inactive = no such curve, though single readings can be large; an effect the other way counts as inactive or inconclusive.

Turning to `Clc1ccc2ncc(-c3cccc(NC4CNC4)n3)n2c1`, the Potency in assay [1] was 18.7 µM (active); in assay [2], 20.9 µM (active); in [3], 3.32 µM (active); in assay [4] it was 18.7 µM (active). The Potency entry in [5], in assay [6], in assay [7] and in assay [8] was “inactive” throughout.
On to `CC(C)(C)c1cnc(CSc2cnc(NC(=O)C3CCNCC3)s2)o1`, for which the Potency in [1] is 0.132 µM (active); in [2] it was 0.187 µM (active); in assay [3], 0.148 µM (active); in assay [4] it was 0.148 µM (active); in [9], 418 nM (active); in assay [8] it was 1.32 µM (active). In assay [7], the Potency entry is “inactive”.
Take `CCC(=C(c1ccccc1)c1ccc(OCCN(C)C)cc1)c1ccccc1`: the Potency in [1] was 26.4 µM (active); in assay [2] it was 16.6 µM (active); in assay [3] it was 20.9 µM (active); in assay [4] it was 16.6 µM (active); in [5], 18.7 µM (active). Also, the IC50 (viability decrease) in assay [10] was 23.5 µM (active).
Regarding `CC=C1NC(=O)[C@H]2CSSCCC=C[C@H](CC(=O)N[C@H](C(C)C)C(=O)N2)OC(=O)[C@H](C(C)C)NC1=O`, the Potency was 0.0148 µM (active) in assay [1]; 0.0209 µM (active) in [2]; 0.0187 µM (active) in assay [3]; 0.0148 µM (active) in [4]; 0.0053 µM (active) in assay [5]; 8.33 µM (active) in assay [7]. In addition, in assay [8], the Potency is 4.18 µM (active). In addition, the IC50 (viability decrease) in assay [10] was 0.0053 µM (active).
For `O=C(NCCS(=O)(=O)c1ccc(C(F)(F)F)cn1)c1ccc(Cl)cc1`, the Potency result in [1], in assay [2], in [3], in [4], in [5] and in assay [6] was “inactive” throughout. Also, in assay [8], the Potency entry was “inactive”. Moreover, the IC50 (viability decrease) entry in assay [10] was “inactive”.
As for `Cc1ccc(S(=O)(=O)Nc2cc(Cl)ccc2C(=O)Nc2nc(-c3ccccc3)cs2)cc1`, the Potency in [1] was 10.5 µM (active); in assay [2] it was 13.2 µM (active); in [3], 16.6 µM (active); in [4], 14.8 µM (active). For the same compound, in assay [10], the IC50 (viability decrease) is 3.72 µM (active).
For the compound `CN1CCN(c2ccc3nc(-c4c(N)c5c(F)cccc5[nH]c4=O)[nH]c3c2)CC1`, the Potency in assay [1] was 14.8 µM (active); in assay [2], 11.8 µM (active); in assay [3], 5.9 µM (active); in assay [4], 14.8 µM (active); in [5] it was 6.62 µM (active); in assay [6], 5.17 µM (active). Further, the Potency in assay [7] is 2.64 µM (active) and 8.2 µM (active). In addition, in assay [10], the IC50 (viability decrease) is 3.32 µM (active).
For `CN1CCC(CNc2ccc3ncc(-c4cccc(OC(F)(F)F)c4)n3n2)CC1`, the Potency is 16.6 µM (active) in assay [1]; 16.6 µM (active) in [2]; 10.5 µM (active) in assay [3]; 13.2 µM (active) in assay [4]; 23.5 µM (active) in [5]; 20.6 µM (active) in assay [6]. For the same compound, the Potency in [8] is 16.6 µM (active). The IC50 (viability decrease) in [10] was 18.7 µM (active).
In the case of `O=C(NC1CCNCC1)c1[nH]ncc1NC(=O)c1c(Cl)cccc1Cl`, the Potency in assay [1] was 0.187 µM (active); in [2] it was 0.264 µM (active); in assay [3] it was 0.418 µM (active); in [4] it was 0.209 µM (active); in [9], 1.32 µM (active) and 1.05 µM (active); in assay [5] it was 1.05 µM (active). Also, the Potency is 0.58 µM (active) in assay [6] and 3.72 µM (active) in [8]. Moreover, in assay [7], the Potency result is “inactive”.
In the case of `Cn1cc(-c2[nH]c3cc(NC(=O)[C@H](N)C4CCCCC4)cc4c3c2C=NNC4=O)cn1`, the Potency in assay [1] is 0.833 µM (active); in assay [2], 0.59 µM (active); in [3], 0.372 µM (active); in assay [4], 0.372 µM (active); in assay [5] it was 4.18 µM (active); in assay [8], 0.332 µM (active). Further, in assay [10], the IC50 (viability decrease) is 2.64 µM (active). The Potency entry in assay [7] was “inactive”.
Regarding `O=C(O)c1ccc2c(c1)nc(Nc1cccc(Cl)c1)c1ccncc12`, the Potency in assay [1] is 4.18 µM (active); in [2] it was 4.69 µM (active); in assay [3], 7.43 µM (active); in assay [4] it was 5.9 µM (active); in assay [6], 5.8 µM (active); in assay [7], “inactive and 14.6 µM (active)”. Also, the IC50 (viability decrease) in [10] is 16.6 µM (active).
As to `C=C1C(=CC=C2CCC[C@]3(C)[C@@H]([C@H](C)C=C[C@H](C)C(C)C)CC[C@@H]23)C[C@@H](O)C[C@@H]1O`, the Potency is 0.332 µM (active) in [1], 0.743 µM (active) in assay [2], 2.35 µM (active) in assay [3] and 0.833 µM (active) in [4]. Also, the Potency entry in [5], in [6], in assay [7] and in assay [8] was “inactive” in each case.
For the compound `COc1ccc2c(c1)CC[C@@H](CN(C)CC(=O)O)[C@H]2c1ccccc1`, the Potency was 2.35 µM (active) in [1], 3.72 µM (active) in [2], 2.35 µM (active) in assay [3] and 2.35 µM (active) in [4]. Moreover, the Potency entry in [5] was “inactive”.
As for `Nc1nc(-c2nn(Cc3ccccc3F)c3ncccc23)nc(N)c1N1CCOCC1`, the Potency result in [1], in [2], in assay [3], in assay [4], in assay [5] and in [8] was “inactive” throughout. The IC50 (viability decrease) entry in assay [10] was “inactive”.

The record behind these values is PubChem BioAssay (NCATS).
